Among the test systems are HT29 colon; SNB-75 CNS; SNB-19 CNS; U251 CNS; PC-3 prostate; SK-MEL-5 melanoma; UACC-62 melanoma; LOX IMVI melanoma; SK-MEL-28 melanoma; SK-MEL-2 melanoma.
Common to all, as to test: NCI-60 one-dose screen, 48 h (100 = growth as untreated, 0 = no growth, -100 = all killed)
Settings in all cases: 10 µM

14 compounds from PubChem BioAssay (NCI) can be followed below.

The panel holds about 83,000 compounds, 20% with a hit somewhere; the sample as a whole holds those more often.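 Method: cells in 96-well plates; compound added at one concentration; 48 h incubation; percent growth measured; values under 10 scored active.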 A number with no mark means an inactive call. The source made the active and inactive calls.

As to `CC(C)(C)c1ccc(N2CSC(=S)N(c3ccc(C(C)(C)C)cc3)C2)cc1`, the growth in the assay with HT29 colon is 105%; in the assay with SNB-75 CNS, 76.1%; in the assay with SNB-19 CNS it was 95.4%; with U251 CNS, 100%; in the assay on PC-3 prostate it was 73.8%; in the assay on SK-MEL-5 melanoma it was 96.3%. Further, the growth was 94.9% in the assay with UACC-62 melanoma, 101% with LOX IMVI melanoma, 105% in the assay on SK-MEL-28 melanoma and 101% in the assay with SK-MEL-2 melanoma.
As for `COc1ccc(-c2nc(-c3nc4cc(Cl)c(F)cc4[nH]3)c3ccccn23)cc1`, the growth with HT29 colon was 31.5%; in the assay on SNB-75 CNS it was 66.2%; in the assay with SNB-19 CNS, 55.5%; with U251 CNS, 62.5%; in the assay on PC-3 prostate, 34.6%; in the assay with SK-MEL-5 melanoma, 59.4%. Besides, the growth is 74.5% with UACC-62 melanoma, 65.9% with LOX IMVI melanoma, 91.8% in the assay on SK-MEL-28 melanoma and 50% in the assay with SK-MEL-2 melanoma.
Regarding `COc1ccc(Cl)cc1-n1nnc(-c2nc3ccccc3[nH]2)c1N`, the growth in the assay with HT29 colon is 47.2%; in the assay on SNB-75 CNS, 32.5%; in the assay on SNB-19 CNS, 77%; in the assay with U251 CNS, 53.2%; with PC-3 prostate, 89.2%; with SK-MEL-5 melanoma, 95.9%. Besides, the growth in the assay with UACC-62 melanoma is 104%; in the assay with LOX IMVI melanoma, 77.4%; with SK-MEL-28 melanoma, 100%; in the assay on SK-MEL-2 melanoma, 93.2%.
As for `COc1ccc(-c2cc(-c3ccc(N(C)C)cc3)c(C#N)c(N3CCCC3)n2)cc1`, the growth in the assay on HT29 colon is 63.2%; with SNB-75 CNS, 99.7%; in the assay on SNB-19 CNS, 90.1%; in the assay on U251 CNS it was 86%; with PC-3 prostate it was 82.2%; in the assay with SK-MEL-5 melanoma, 58.5%. Besides, the growth with UACC-62 melanoma is 102%; in the assay on LOX IMVI melanoma it was 34.2%; with SK-MEL-28 melanoma it was 93.4%; with SK-MEL-2 melanoma it was 84%.
For the compound `c1ccc2c(-c3nc(N4CCOCC4)c4c5c(sc4n3)CCCCCC5)cccc2c1`, the growth is 101% with HT29 colon; 85.2% in the assay with SNB-75 CNS; 104% in the assay with SNB-19 CNS; 91% in the assay on U251 CNS; 95% in the assay with PC-3 prostate; 94% in the assay with SK-MEL-5 melanoma. Moreover, the growth was 96.6% in the assay on UACC-62 melanoma, 105% in the assay with LOX IMVI melanoma, 105% with SK-MEL-28 melanoma and 104% in the assay on SK-MEL-2 melanoma.
Regarding `CC/C(C)=C(\C)C(=O)O`, the growth was 106% in the assay on HT29 colon; 94.5% with SNB-75 CNS; 112% in the assay with SNB-19 CNS; 105% with U251 CNS; 104% in the assay with PC-3 prostate; 103% in the assay on SK-MEL-5 melanoma. Further, the growth in the assay with UACC-62 melanoma is 112%; in the assay with LOX IMVI melanoma, 92.7%; in the assay with SK-MEL-28 melanoma, 111%; with SK-MEL-2 melanoma, 102%.
For `CC/C(=C(/c1ccc(OCCN(C)C)cc1)c1ccc(OC(=O)CCCCCCCCC(=O)c2c(C)[nH]c(/C=C3\N=C(c4ccc[nH]4)C=C3OC)c2C)cc1)c1ccccc1`, the growth with HT29 colon was 25.9%; with SNB-75 CNS, 64.7%; with SNB-19 CNS, 81.4%; in the assay with U251 CNS it was 43.5%; with PC-3 prostate, 43%; in the assay on SK-MEL-5 melanoma, 29.3%. Further, the growth was 51.2% in the assay on UACC-62 melanoma, 20.8% in the assay on LOX IMVI melanoma, 84.3% in the assay with SK-MEL-28 melanoma and 95.6% with SK-MEL-2 melanoma.
For `CCCCCCCC(C)NCCO` (stereo not given), the growth was 103% in the assay with HT29 colon; 99.4% with SNB-75 CNS; 109% in the assay with SNB-19 CNS; 108% in the assay with U251 CNS; 105% in the assay with PC-3 prostate; 101% in the assay with SK-MEL-5 melanoma. Besides, the growth in the assay with UACC-62 melanoma was 113%; in the assay with LOX IMVI melanoma, 92.8%; in the assay with SK-MEL-28 melanoma, 112%; with SK-MEL-2 melanoma, 106%.
For `COc1cc(/C=N/NC(=O)c2ccccc2Nc2ccnc(C(F)(F)F)c2)ccc1O`, the growth is 118% in the assay on HT29 colon; 94.1% with SNB-75 CNS; 93.2% in the assay with SNB-19 CNS; 106% in the assay with U251 CNS; 111% in the assay with PC-3 prostate; 106% in the assay with SK-MEL-5 melanoma. Also, the growth in the assay with UACC-62 melanoma was 115%; in the assay on LOX IMVI melanoma, 114%; in the assay on SK-MEL-28 melanoma, 118%; in the assay on SK-MEL-2 melanoma it was 113%.
Consider `O=C1/C(=C/c2ccc([N+](=O)[O-])o2)Oc2ccccc21`, for which the growth was -15.3% (active) in the assay on HT29 colon; 74.7% in the assay on SNB-75 CNS; 89.4% in the assay with SNB-19 CNS; 47.5% with U251 CNS; 42.8% in the assay on PC-3 prostate; 55.7% in the assay with SK-MEL-5 melanoma. For the same compound, the growth with UACC-62 melanoma is -55% (active); in the assay with LOX IMVI melanoma, -60.7% (active); in the assay with SK-MEL-28 melanoma, 21.5%; in the assay with SK-MEL-2 melanoma, 17.2%.
As for `COc1ccc(/C=C2/CN(C(=O)c3ccc(C)cc3)C/C(=C\c3ccc(OC)cc3)C2=O)cc1`, the growth is 32.9% in the assay with HT29 colon; 82.7% in the assay with SNB-75 CNS; 98.5% in the assay on SNB-19 CNS; 89.4% in the assay with U251 CNS; 68.6% in the assay with PC-3 prostate; 89.1% in the assay with SK-MEL-5 melanoma. Besides, the growth in the assay on UACC-62 melanoma was 86.4%; in the assay on LOX IMVI melanoma, 42.1%; in the assay with SK-MEL-28 melanoma, 116%; with SK-MEL-2 melanoma, 95.1%.
Take `N#CCCN(NC(=O)OCc1ccccc1)C(=O)OCc1ccccc1`: the growth in the assay with HT29 colon was 106%; in the assay with SNB-75 CNS, 81.4%; in the assay with SNB-19 CNS it was 108%; in the assay on U251 CNS, 102%; in the assay with PC-3 prostate, 93.4%; in the assay on SK-MEL-5 melanoma, 108%. Further, the growth with UACC-62 melanoma is 101%; with LOX IMVI melanoma it was 94.3%; in the assay on SK-MEL-28 melanoma, 119%; in the assay on SK-MEL-2 melanoma, 106%.
With `O=C(O)CCCCSc1ncnc2nc[nH]c12`, the growth was 106% in the assay with HT29 colon; 102% with SNB-75 CNS; 107% in the assay with SNB-19 CNS; 95.5% with U251 CNS; 99.1% with PC-3 prostate; 101% with SK-MEL-5 melanoma. Also, the growth is 111% in the assay with UACC-62 melanoma, 92.3% in the assay on LOX IMVI melanoma, 112% in the assay with SK-MEL-28 melanoma and 92.4% in the assay on SK-MEL-2 melanoma.
Consider `COc1cc(-c2nn3c(/C=C4/C(=O)Nc5ccccc54)c(-c4ccc(C)cc4)nc3s2)cc(OC)c1OC`, for which the growth in the assay with HT29 colon was 25.7%; in the assay with SNB-75 CNS it was 18.3%; in the assay on SNB-19 CNS, 87.8%; with U251 CNS it was 65.2%; in the assay with PC-3 prostate, 85.5%; with SK-MEL-5 melanoma it was 12.2%. Further, the growth is 58.5% in the assay with UACC-62 melanoma, 44.1% in the assay on LOX IMVI melanoma, 29.1% in the assay with SK-MEL-28 melanoma and 65.9% in the assay with SK-MEL-2 melanoma.
